Results reported in ChEMBL document CHEMBL1201862, “PubChem BioAssay data set” (2004).
The campaign covered roughly 390,000 compounds. About 1,400 (0.36%) were called active. About 2% were inconclusive and are not listed. No cut-off for these calls is given here. The sample as a whole holds a higher share of actives than the screen did.

What follows are compounds tested against Flap endonuclease 1 (Homo sapiens) (UniProt P39748) (assay: qHTS Assay for the Inhibitors of Human Flap endonuclease 1 (FEN1). [Related pubchem assays (depositor defined):AID488813]).
Format: functional

Chain of Flap endonuclease 1 (Homo sapiens) (P39748 whole entry): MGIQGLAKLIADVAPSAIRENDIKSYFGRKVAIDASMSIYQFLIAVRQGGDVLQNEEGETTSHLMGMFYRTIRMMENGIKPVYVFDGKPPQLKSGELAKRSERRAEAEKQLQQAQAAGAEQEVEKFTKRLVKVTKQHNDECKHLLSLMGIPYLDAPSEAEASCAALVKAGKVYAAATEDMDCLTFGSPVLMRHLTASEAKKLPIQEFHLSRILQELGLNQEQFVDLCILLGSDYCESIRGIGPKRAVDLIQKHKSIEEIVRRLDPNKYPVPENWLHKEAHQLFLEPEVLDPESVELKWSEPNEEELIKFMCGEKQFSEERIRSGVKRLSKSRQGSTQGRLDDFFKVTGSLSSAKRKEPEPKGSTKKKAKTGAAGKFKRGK

Potency, inactive:
CC(=O)c1ccc(NC(=O)NNS(=O)(=O)c2ccc([N+](=O)[O-])cc2)cc1
Cc1ccc(C)c(NC(=O)CN(C)C(=O)C2COc3ccccc3O2)c1 (stereo not drawn)
CCOC(=O)CN1C(=O)N[C@@H](c2cccc(C(F)(F)F)c2)C(C(=O)OC)=C1C
C=CCN1C2CCCC1CC(N=C(S)Nc1cccc(OC)c1)C2 (stereo not drawn)
Nc1nc2ccc(OC(F)(F)F)cc2s1

Potency, active:
ICCCCN1C=S(CI)c2ccccc21 (stereo not drawn) 50.1 µM
CC(N)(Cc1ccc(O)c(O)c1)C(=O)O (stereo not drawn) 2.38 µM
NCC(O)c1ccc(O)c(O)c1 (stereo not drawn) 2.99 µM
